Data on five molecules can be found in PubChem BioAssay.

Structures are written as SMILES. Active and inactive are the calls of the source. Unless noted, the rule behind the calls is not given here.

Experiment [1] is described as follows: anti-His antibody binders, primary screen, artefact control for SMM control protein annotation, biochemical, small-molecule microarray, 635 nm fluorescence (AID 1128).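 Note: score merges feature fluorescence with signal-to-noise for each printed compound spot.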 As to conditions: anti-His Alexa647 antibody binding, higher = more signal.
For experiment [2], the system named is Human papillomavirus type 1a E7 protein (residues 1-88). In words: HPV1a E7 small-molecule binders, primary screen, biochemical, small-molecule microarray, residues 1-88, 635 nm (AID 1129). The conditions noted are these: small-molecule microarray binding, fluorescence 635 nm; higher = more signal.
For experiment [3], the target named is Focal adhesion kinase 1 (Homo sapiens) (UniProt Q05397). In words: small-molecule microarray binders of FAK, primary screen, biochemical, 635/667 nm fluorescence, BSA, DTT (AID 1130).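 Note: composite of spot emission at 667 nm and signal to noise over triplicate slides.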 The conditions noted are these: PTK2 binding, 635 nm fluorescence, higher = more signal.
Focal adhesion kinase 1 (Homo sapiens), sequence (Q05397 whole entry, looked up): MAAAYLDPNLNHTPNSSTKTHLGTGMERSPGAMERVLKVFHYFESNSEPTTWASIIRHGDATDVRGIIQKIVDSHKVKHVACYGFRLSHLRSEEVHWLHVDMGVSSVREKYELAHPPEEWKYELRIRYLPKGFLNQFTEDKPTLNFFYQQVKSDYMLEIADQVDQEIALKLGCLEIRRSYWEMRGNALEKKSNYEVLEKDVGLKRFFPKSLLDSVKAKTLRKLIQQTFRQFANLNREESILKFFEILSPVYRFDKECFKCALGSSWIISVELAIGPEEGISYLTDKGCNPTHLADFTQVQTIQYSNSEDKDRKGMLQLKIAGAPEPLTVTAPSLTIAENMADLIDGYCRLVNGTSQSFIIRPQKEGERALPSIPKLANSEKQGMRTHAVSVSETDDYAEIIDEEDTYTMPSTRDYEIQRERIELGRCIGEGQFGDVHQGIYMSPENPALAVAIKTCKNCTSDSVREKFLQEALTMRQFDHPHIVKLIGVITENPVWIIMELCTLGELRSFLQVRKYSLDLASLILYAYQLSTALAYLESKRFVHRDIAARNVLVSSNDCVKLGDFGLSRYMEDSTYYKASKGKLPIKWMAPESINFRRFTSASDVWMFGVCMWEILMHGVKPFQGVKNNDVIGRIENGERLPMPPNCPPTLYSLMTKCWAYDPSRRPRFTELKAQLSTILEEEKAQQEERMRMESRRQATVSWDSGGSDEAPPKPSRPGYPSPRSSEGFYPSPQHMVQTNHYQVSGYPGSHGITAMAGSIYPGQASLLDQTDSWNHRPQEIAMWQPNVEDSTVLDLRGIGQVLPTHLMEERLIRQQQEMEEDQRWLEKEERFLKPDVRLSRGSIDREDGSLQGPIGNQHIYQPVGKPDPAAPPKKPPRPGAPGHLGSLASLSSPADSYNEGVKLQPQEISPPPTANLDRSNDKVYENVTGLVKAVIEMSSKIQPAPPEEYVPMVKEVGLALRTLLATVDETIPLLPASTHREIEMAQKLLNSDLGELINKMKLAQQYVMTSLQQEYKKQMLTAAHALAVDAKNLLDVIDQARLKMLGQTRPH
Experiment [4] concerns Fibrinogen (Alexa647-labelled). In words: fibrinogen binders on compound microarrays, profiling panel, artefact control for SMM control-protein annotation, biochemical, small-molecule microarray, 635/667 nm fluorescence (AID 1131).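 Note: z-score merges 667 nm fluorescence with per-spot signal-to-noise over triplicate slides.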 The conditions noted are these: fibrinogen-A647 binding fluorescence, higher = more signal.
In experiment [5] the target is Follistatin (Homo sapiens) (UniProt P19883). In words: follistatin binders on small-molecule microarrays, primary screen, biochemical, small-molecule microarray, 635/667 nm fluorescence (AID 1132). The conditions noted are these: FST binding, 635 nm fluorescence, higher = more signal.
Follistatin (Homo sapiens), sequence (P19883 whole entry, looked up): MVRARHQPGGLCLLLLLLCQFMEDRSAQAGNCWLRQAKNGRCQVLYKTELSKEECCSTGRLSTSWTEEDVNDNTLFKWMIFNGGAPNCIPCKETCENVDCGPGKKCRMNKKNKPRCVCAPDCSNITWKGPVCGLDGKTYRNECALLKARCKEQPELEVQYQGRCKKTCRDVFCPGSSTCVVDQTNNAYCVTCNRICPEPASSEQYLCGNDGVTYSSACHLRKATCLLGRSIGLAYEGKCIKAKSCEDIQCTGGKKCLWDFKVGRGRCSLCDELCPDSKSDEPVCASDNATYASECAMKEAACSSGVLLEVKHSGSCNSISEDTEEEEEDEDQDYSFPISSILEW
Experiment [6] deals with Fibroblast growth factor 2 (Homo sapiens) (UniProt P09038). In words: FGF2 binders on small-molecule microarrays, primary screen, biochemical, small-molecule microarray, 635/667 nm fluorescence (AID 1133). The conditions noted are these: small-molecule microarray binding, FGF2, fluorescence 635/667; higher = more signal.
Fibroblast growth factor 2 (Homo sapiens), sequence (P09038 whole entry, looked up): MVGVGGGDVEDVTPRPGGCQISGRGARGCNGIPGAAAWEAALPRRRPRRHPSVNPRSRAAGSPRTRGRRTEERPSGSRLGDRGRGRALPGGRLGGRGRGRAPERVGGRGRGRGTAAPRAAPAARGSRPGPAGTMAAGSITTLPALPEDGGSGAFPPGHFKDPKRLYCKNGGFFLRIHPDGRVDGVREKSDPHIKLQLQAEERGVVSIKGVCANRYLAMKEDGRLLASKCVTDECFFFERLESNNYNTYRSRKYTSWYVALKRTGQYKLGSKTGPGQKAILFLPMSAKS
Experiment [7] can be described thus: mitochondrial membrane potential change in A549 cells, profiling panel, cell-based, JC-1 fluorescence, basal, 24 h, 100 nL (AID 1138).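 Note: A549 lung adenocarcinoma cells under basal conditions with no added stimulus; test concentration not given here.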 As to conditions: higher = more signal.
Another experiment relates to Lefty1. The experiment in a line: Lefty1 binders on small-molecule microarrays, primary screen, biochemical, small-molecule microarray, 635/667 nm fluorescence (AID 1139). As to conditions: small-molecule microarray binding, fluorescence 635/667; higher = more signal.
Experiment [8] deals with wheat germ agglutinin (Triticum aestivum), Alexa647-labelled. The experiment in a line: wheat germ agglutinin binders on compound microarrays, profiling panel, artefact control for SMM control-protein annotation, biochemical, small-molecule microarray, 635/667 nm fluorescence (AID 1140).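 Note: score merges 667 nm feature emission with signal to noise over triplicate slides.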 As to conditions: WGA-A647 binding, 635 nm fluorescence, higher = more signal.
Experiment [9] has as its target Luciferin 4-monooxygenase (Photinus pyralis) (UniProt P08659). In words: firefly luciferase enzyme inhibitors, primary screen, biochemical, luminescence, purified enzyme, 2006 set (AID 1141).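 Note: cell-free assay with purified firefly luciferase at 100 ng per well in PBS; test concentration not given here.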 The conditions noted are these: SteadyGlo luminescence, 30 min, higher = more signal, called active from +8 up or from −8 down.
Experiment [10] relates to Wnt5a (protein binding on small-molecule microarray). In words: Wnt5a binders on small-molecule microarray, primary screen, biophysical, 635/667 nm fluorescence (AID 1142).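 Note: fluorescence read at 667 nm with signal to noise per printed feature.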 As to conditions: 635 nm fluorescence, higher = more signal.
The nature of experiment [11]: cell viability in Huh7 cells, primary screen, cytotoxicity control for HCV replication inhibitor project, CellTiter-Glo luminescence, basal, 48 h (AID 1143).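 Note: Huh7 hepatoma cells carrying a hepatitis C replication reporter with no stimulus; test concentration not given here.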 As to conditions: Huh7 HCV replicon, higher = more signal, called active from +8 up or from −8 down. (Cellular ATP, detected with luciferase, serves as a proxy for viable cell number.)
Experiment [12] can be described thus: P. aeruginosa biofilm formation inhibitors, primary screen, PAO1 strain, BacTiter-Glo luminescence, LB-PBS (AID 1144). The conditions noted are these: 12 h, higher = more signal.
Experiment [13] is described as follows: CREB reporter modulators without forskolin, primary screen, cell-based, PC12, CRE-LacZ reporter, unstimulated (AID 1145). As to conditions: no forskolin, luminescence, 4.5 h, higher = more signal, called active from +8 up or from −8 down.
A short description of experiment [14]: CREB reporter modulators under forskolin, primary screen, cell-based, PC12, CRE-LacZ reporter, forskolin-stimulated (AID 1146).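 Note: PC12 cells with 6xCRE LacZ reporter stimulated by forskolin 10 µM; beta-galactosidase reporter signal reflecting CREB driven transcription.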 As to conditions: luminescence, 4.5 h, higher = more signal, called active from +8 up or from −8 down.
The target of experiment [15] is Streptavidin (Streptomyces avidinii) (UniProt P22629). The experiment in a line: streptavidin binders on small-molecule microarray, primary screen, artefact control for SMM compound annotation, biophysical, 635/667 nm fluorescence (AID 1147).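 Note: signal reflects streptavidin binding to arrayed compounds as a control protein.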 As to conditions: streptavidin binding, higher = more signal.
Streptavidin (Streptomyces avidinii), sequence (P22629 whole entry, looked up): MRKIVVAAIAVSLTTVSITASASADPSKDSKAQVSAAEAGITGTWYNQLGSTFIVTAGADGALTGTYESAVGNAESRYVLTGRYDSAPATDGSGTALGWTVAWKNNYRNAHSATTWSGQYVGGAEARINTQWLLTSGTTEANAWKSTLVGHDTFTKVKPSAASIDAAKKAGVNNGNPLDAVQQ
Experiment [16] in a line: small-molecule binders of probe aInhba, primary screen, biochemical, small-molecule microarray, 635/667 nm fluorescence (AID 1148).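 Note: score merges 667nm spot fluorescence with signal-to-noise for antibody binding to printed compounds.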 The conditions noted are these: higher = more signal.
Experiment [17] concerns the target Torsin-1A (Homo sapiens) (UniProt O14656). In words: torsin A binders from cell lysate, primary screen, small-molecule microarray, wild-type, 635/667 nm (AID 1149). The conditions noted are these: COS7 hTOR1A-WT lysate, 635 nm fluorescence, higher = more signal.
Experiment [18] has the same target. In words: small-molecule binders of mutant TOR1A in lysate, primary screen, cell lysate, small-molecule microarray, COS7 lysate, 635/667 nm fluorescence (AID 1150).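 Note: score pools 667 nm emission and signal to noise measuring lysate protein binding.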 The conditions noted are these: COS7 hTOR1A mutant lysate, 635 nm fluorescence, higher = more signal.
Experiment [19] relates to Sonic hedgehog protein (Shh). The experiment in a line: small-molecule binders of Shh protein, primary screen, biochemical, small-molecule microarray, 635/667 nm fluorescence (AID 1151).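 Note: Shh protein binding to compounds spotted on small-molecule microarray slides; score combines spot fluorescence intensity with signal-to-noise across triplicate slides.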 The conditions noted are these: small-molecule microarray binding, 635 nm fluorescence; higher = more signal.

Torsin-1A (Homo sapiens), sequence (O14656 whole entry, looked up): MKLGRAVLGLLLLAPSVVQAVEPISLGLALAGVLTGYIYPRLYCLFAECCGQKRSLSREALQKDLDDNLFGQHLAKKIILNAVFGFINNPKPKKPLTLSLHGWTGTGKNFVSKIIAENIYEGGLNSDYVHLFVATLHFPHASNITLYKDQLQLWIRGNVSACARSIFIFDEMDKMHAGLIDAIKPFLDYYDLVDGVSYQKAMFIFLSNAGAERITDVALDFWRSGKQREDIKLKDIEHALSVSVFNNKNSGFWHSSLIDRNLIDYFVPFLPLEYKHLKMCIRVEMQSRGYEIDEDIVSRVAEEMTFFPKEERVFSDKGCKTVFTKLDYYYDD
Luciferin 4-monooxygenase (Photinus pyralis), sequence (P08659 whole entry, looked up): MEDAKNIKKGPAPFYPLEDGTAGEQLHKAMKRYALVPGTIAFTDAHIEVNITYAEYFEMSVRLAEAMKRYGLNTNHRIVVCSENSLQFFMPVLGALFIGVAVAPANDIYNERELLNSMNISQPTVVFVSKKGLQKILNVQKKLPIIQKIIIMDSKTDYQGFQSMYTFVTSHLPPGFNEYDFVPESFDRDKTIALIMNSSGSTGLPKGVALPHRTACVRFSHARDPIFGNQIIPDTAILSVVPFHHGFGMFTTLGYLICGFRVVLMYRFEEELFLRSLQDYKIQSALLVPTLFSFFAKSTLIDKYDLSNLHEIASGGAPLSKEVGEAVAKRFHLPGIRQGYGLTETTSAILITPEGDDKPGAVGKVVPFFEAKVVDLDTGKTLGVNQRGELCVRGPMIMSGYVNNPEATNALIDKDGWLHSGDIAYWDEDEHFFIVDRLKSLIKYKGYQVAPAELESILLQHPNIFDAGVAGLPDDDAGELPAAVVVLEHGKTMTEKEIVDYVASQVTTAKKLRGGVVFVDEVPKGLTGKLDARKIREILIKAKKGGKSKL

Turning to `COCCOC(=O)N1C(=O)[C@@]2(c3cc(C#CCCO)ccc31)[C@H](C(=O)N1CCc3cc(OC)c(OC)cc3C1)[C@H]1C(=O)O[C@H](c3ccccc3)[C@H](c3ccccc3)N1[C@@H]2c1ccc(O)cc1`, the composite z-score in experiment [1] is 1.89; in experiment [2], 1.22; in experiment [3], 0.831; in experiment [4], 0.904; in experiment [5], 0.949; in [6] it was 0.622. Further, the composite z-score stood at 0.791 in the experiment with Lefty1; 0.393 in experiment [8]; 0.304 in experiment [10]; 0.25 in [15]; 0.132 in experiment [16]; 0.73 with Torsin-1A (Homo sapiens) [17]. The composite z-score in the experiment with Torsin-1A (Homo sapiens) [18] was 0.538; in experiment [19], 0.918. Besides, the z-score in [7] is 0.188; in experiment [9], -0.407 (inactive); in [11], -0.173 (inactive); in experiment [12], -0.14 (inactive); in experiment [13] it was -0.815 (inactive); in experiment [14], -0.742 (inactive).

On to `CN(C)C(=O)[C@]1(Cc2ccccc2CN=[N+]=[N-])N=C(c2ccc(OCCCO)cc2)O[C@@H]1c1ccccc1CN=[N+]=[N-]`, for which the composite z-score in experiment [1] was determined as 1.17; in experiment [2], 1.25; in experiment [3], 0.44; in experiment [4], 0.969; in experiment [5] it was 1.28; in [6], 0.355. Also, the composite z-score in the experiment with Lefty1 amounted to 1.06; in experiment [8] it was 1.09; in [10], 0.49; in experiment [15], 0.61; in experiment [16], 0.461; with Torsin-1A (Homo sapiens) [17] it was 1.14. Moreover, the values for the composite z-score (in the experiment with Torsin-1A (Homo sapiens) [18]; in [19]) were 0.917 and 1.11, respectively. For the same molecule, the z-score in experiment [7] was 0.0653; in [9] it was -0.554 (inactive); in experiment [11] it was -5.26 (inactive); in experiment [12] it was -0.611 (inactive); in experiment [13], 1.31 (inactive); in experiment [14], -0.394 (inactive).

As to `C=CCC(OC(C)=O)[C@@H]1[C@@H](N(Cc2cccc3ccccc23)C(=O)c2ccc(-c3ccccc3)cc2)c2cc(OCCCO)ccc2N1C(=O)Cc1ccc(OC)cc1` (stereo not given in full), the composite z-score in [1] was 0.364; in experiment [2] it was -0.128; in experiment [3], 0.179; in experiment [4], 0.603; in experiment [5] it was 0.652; in [6], -0.0199. Also, the composite z-score amounted to 0.246 in the experiment with Lefty1; 0.281 in [8]; 0.36 in experiment [10]; 0.311 in [15]; 0.0018 in experiment [16]; 0.0276 in the experiment with Torsin-1A (Homo sapiens) [17]. Further, the composite z-score in the experiment with Torsin-1A (Homo sapiens) [18] is -0.265; in experiment [19] it was 0.179. Moreover, the z-score was 1.06 in [7]; 0.912 (inactive) in experiment [9]; -0.454 (inactive) in experiment [11]; -0.266 (inactive) in experiment [12]; -0.491 (inactive) in experiment [13]; 0.117 (inactive) in experiment [14].

As to `O=C1C2C=CC(C(O)c3c(F)cccc3Cl)N(Nc3ccccc3)C2C(=O)N1c1ccccc1` (stereo not given), the composite z-score in [1] was 0.397; in [2], 1.26; in [3], 0.471; in experiment [4] it was 1.03; in experiment [5] it was 1.24; in experiment [6] it was -0.0407. The composite z-score with Lefty1 stood at 0.464; in experiment [8] it was 0.816; in experiment [10], 0.422; in experiment [15], 1.1; in [16], 0.153; in the experiment with Torsin-1A (Homo sapiens) [17], 0.463. Besides, the composite z-score is 0.836 in the experiment with Torsin-1A (Homo sapiens) [18] and -0.104 in experiment [19]. Also, the z-score is 0.555 in experiment [7]; 0.429 (inactive) in experiment [9]; -0.165 (inactive) in experiment [11]; -0.48 (inactive) in [12]; 0.0535 (inactive) in [13]; -0.0349 (inactive) in experiment [14].

Turning to `C=CCC(OC(C)=O)[C@@H]1[C@@H](N(Cc2ccc(-c3ccccc3)cc2)C(=O)Cc2ccc(F)cc2)c2cc(OCCCO)ccc2N1C(=O)c1ccc(-c2ccccc2)cc1` (stereo not given in full), the composite z-score was -0.414 in experiment [1]; -1.03 in experiment [2]; -0.0744 in [3]; 0.259 in [4]; 0.267 in experiment [5]; -0.297 in [6]. The composite z-score in the experiment with Lefty1 was -0.0123; in [8] it was -0.217; in [10], -0.163; in experiment [15] it was 0.711; in [16] it was -0.157; with Torsin-1A (Homo sapiens) [17], -0.628. Also, the values for the composite z-score (with Torsin-1A (Homo sapiens) [18]; in [19]) were -0.222 and 0.249, respectively. Further, the z-score is 0.796 in experiment [7]; 1.03 (inactive) in experiment [9]; -1.13 (inactive) in experiment [11]; -0.757 (inactive) in experiment [12]; -1.23 (inactive) in experiment [13]; -0.0988 (inactive) in [14].
